Read-out in experiment [1]: Tissue Factor, F3 (gene 2152)
Kind of experiment: BSK_CASM3C_TissueFactor: BioMAP Diversity Plus: CASM3C Assay for Tissue Factor Biomarker Activity (AID 2283052).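 Further: cell surface tissue factor protein level read by ELISA.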 The conditions noted are these: primary human coronary artery smooth muscle cells; actives raise or lower the signal.

Read-out in experiment [2]: Interferon-gamma inducible Protein 10 (IP10), CXCL10 (gene 3627)
Kind of experiment: BSK_hDFCGF_IP10: BioMAP Diversity Plus: hDFCGF Assay for Interferon-gamma inducible Protein 10 (IP10) Biomarker Activity (AID 2283053). The conditions noted are these: primary human foreskin fibroblasts; actives raise or lower the signal. A digest of the protocol: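 Primary foreskin fibroblasts, human; 24 h compound exposure; IP-10 by ELISA; bidirectional fit vs DMSO.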

Read-out in experiment [3]: Urokinase-type plasminogen activator receptor (uPAR), PLAUR (gene 5329)
Briefly: BSK_CASM3C_uPAR: BioMAP Diversity Plus: CASM3C Assay for Urokinase-type plasminogen activator receptor (uPAR) Biomarker Activity (AID 2283054).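 Further: cell-surface uPAR protein level quantified by ELISA.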 The conditions noted are these: primary human coronary artery smooth muscle cells; actives raise or lower the signal.

Read-out in experiment [4]: Vascular cell adhesion molecule 1 (VCAM1), VCAM1 (gene 7412)
Kind of experiment: BSK_CASM3C_VCAM1: BioMAP Diversity Plus: CASM3C Assay for Vascular cell adhesion molecule 1 (VCAM1) Biomarker Activity (AID 2283055).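 Further: VCAM-1 protein level quantified by ELISA on the cells.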 The conditions noted are these: primary human coronary artery smooth muscle cells; actives raise or lower the signal.

Read-out in experiment [5]: Collagen III, COL3A1 (gene 1281)
Kind of experiment: BSK_hDFCGF_CollagenIII: BioMAP Diversity Plus: hDFCGF Assay for Collagen III Biomarker Activity (AID 2283056). The conditions noted are these: primary human foreskin fibroblasts; actives raise or lower the signal. In outline: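 hDFCGF primary human dermal fibroblasts; 24 h chemical exposure; collagen III by ELISA; bidirectional curve fit vs DMSO baseline (gain or loss of signal).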

Read-out in experiment [6]: Epidermal growth factor receptor (EGFR), EGFR (gene 1956)
Kind of experiment: BSK_hDFCGF_EGFR: BioMAP Diversity Plus: hDFCGF Assay for Epidermal growth factor receptor (EGFR) Biomarker Activity (AID 2283057). The conditions noted are these: primary human foreskin fibroblasts; actives raise or lower the signal. In outline:
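hDFCGF system, primary human foreskin fibroblasts; compound 24 h; EGFR measured by ELISA; DMSO = negative control/baseline; bidirectional fitting.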

Read-out in experiment [7]: Interleukin-8 (IL8), CXCL8 (gene 3576)
Briefly: BSK_hDFCGF_IL8: BioMAP Diversity Plus: hDFCGF Assay for Interleukin-8 (IL8) Biomarker Activity (AID 2283058). The conditions noted are these: primary human foreskin fibroblasts; actives raise or lower the signal. A digest of the protocol:
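ELISA read-out of IL-8 from primary human foreskin fibroblast cultures taken 24 h after dosing; values are bidirectional fits relative to DMSO vehicle.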

The nature of experiment [8]: BSK_hDFCGF_Proliferation: Cell Proliferation Assessment in the BioMAP Diversity Plus: hDFCGF Assay (AID 2283059).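 Further: curves fitted for both rise and fall of signal versus DMSO baseline.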 The conditions noted are these: primary human foreskin fibroblasts. A digest of the protocol:
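This proliferation readout used SRB total-protein staining of human foreskin fibroblasts […], normalized to DMSO with bidirectional curve fitting.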

Read-out in experiment [9]: Macrophage colony-stimulating factor (MCSF), CSF1 (gene 1435)
Briefly: BSK_hDFCGF_MCSF: BioMAP Diversity Plus: hDFCGF Assay for Macrophage colony-stimulating factor (MCSF) Biomarker Activity (AID 2283060). The conditions noted are these: primary human foreskin fibroblasts; actives raise or lower the signal. A digest of the protocol:
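ELISA read-out of M-CSF in human dermal foreskin fibroblast cultures, 24 h after chemical dosing; gain or loss of signal fitted bidirectionally relative to DMSO baseline.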

Experiment [10] is described as follows: BSK_hDFCGF_SRB: Viability Assessment in the BioMAP Diversity Plus: hDFCGF Assay (AID 2283061).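 Further: cells exposed to compound for 24 h before the read.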 The conditions noted are these: primary human foreskin fibroblasts. A digest of the protocol: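 Primary human foreskin fibroblasts; 24 h post-dose; fixed 10% TCA, stained 0.1% SRB, A560 read; total protein as overt cytotoxicity measure; curves fit bidirectionally vs DMSO control.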

Read-out in experiment [11]: TIMP metallopeptidase inhibitor 1 (TIMP1), TIMP1 (gene 7076)
Briefly: BSK_hDFCGF_TIMP1: BioMAP Diversity Plus: hDFCGF Assay for TIMP metallopeptidase inhibitor 1 (TIMP1) Biomarker Activity (AID 2283062). The conditions noted are these: primary human foreskin fibroblasts; actives raise or lower the signal. A digest of the protocol:
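ELISA readout of TIMP-1 from human dermal foreskin fibroblast cultures 24 h post-dosing. Curves were fitted in both directions against DMSO baseline, with SRB total-protein staining in parallel cultures as a cytotoxicity check.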

Read-out in experiment [12]: Monokine induced gamma interferon (MIG), CXCL9 (gene 4283)
Briefly: BSK_hDFCGF_MIG: BioMAP Diversity Plus: hDFCGF Assay for Monokine induced gamma interferon (MIG) Biomarker Activity (AID 2283063). The conditions noted are these: primary human foreskin fibroblasts; actives raise or lower the signal. In outline: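 Fibroblasts (human foreskin, primary) dosed, 24 h, MIG by ELISA; fit bidirectional vs DMSO.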

Read-out in experiment [13]: Matrix Metallopeptidase 1 (MMP1), MMP1 (gene 4312)
Kind of experiment: BSK_hDFCGF_MMP1: BioMAP Diversity Plus: hDFCGF Assay for Matrix Metallopeptidase 1 (MMP1) Biomarker Activity (AID 2283064). The conditions noted are these: primary human foreskin fibroblasts; actives raise or lower the signal. In outline: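 Primary human foreskin fibroblasts in the hDFCGF system were dosed with test chemical, and MMP1 was measured by ELISA 24 h later. Values come from bidirectional curve fitting against the DMSO baseline.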

Read-out in experiment [14]: Vascular cell adhesion molecule 1 (VCAM1), VCAM1 (gene 7412)
Kind of experiment: BSK_hDFCGF_VCAM1: BioMAP Diversity Plus: hDFCGF Assay for Vascular cell adhesion molecule 1 (VCAM1) Biomarker Activity (AID 2283065).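 On AC50: VCAM-1 protein level quantified by ELISA after 24 h chemical exposure.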 The conditions noted are these: primary human foreskin fibroblasts; actives raise or lower the signal. A digest of the protocol: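 ELISA read-out of VCAM-1 on human skin fibroblasts, 24 h post-dose; gain or loss of signal fitted bidirectionally against DMSO baseline.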

Read-out in experiment [15]: Plasminogen activator inhibitor-1 (PAI1), SERPINE1 (gene 5054)
Briefly: BSK_hDFCGF_PAI1: BioMAP Diversity Plus: hDFCGF Assay for Plasminogen activator inhibitor-1 (PAI1) Biomarker Activity (AID 2283066). The conditions noted are these: primary human foreskin fibroblasts; actives raise or lower the signal. In outline: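 Primary dermal fibroblasts (human foreskin), hDFCGF system; compound 24 h; PAI-1 by ELISA; bidirectional fit vs DMSO control.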

Read-out in experiment [16]: Intercellular Adhesion Molecule 1 (ICAM1), ICAM1 (gene 3383)
Briefly: BSK_KF3CT_ICAM1: BioMAP Diversity Plus: KF3CT Assay for Intercellular Adhesion Molecule 1 (ICAM1) Biomarker Activity (AID 2283067). The conditions noted are these: primary human keratinocytes with fibroblasts; actives raise or lower the signal. In outline: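 ELISA readout of ICAM-1; KF3CT human skin co-culture (keratinocytes + foreskin fibroblasts), 24 h post-dose; gain/loss fit vs DMSO baseline.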

Read-out in experiment [17]: Interferon-gamma inducible Protein 10 (IP10), CXCL10 (gene 3627)
Briefly: BSK_KF3CT_IP10: BioMAP Diversity Plus: KF3CT Assay for Interferon-gamma inducible Protein 10 (IP10) Biomarker Activity (AID 2283068). The conditions noted are these: primary human keratinocytes with fibroblasts; actives raise or lower the signal. A digest of the protocol: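 Signal is secreted/surface IP-10 by ELISA in a human primary skin co-culture of keratinocytes and foreskin fibroblasts, taken 24 h post-dosing; DMSO served as negative control.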

The nature of experiment [18]: BSK_KF3CT_SRB: Viability Assessment in the BioMAP Diversity Plus: KF3CT Assay (AID 2283069).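 Further: total protein by sulforhodamine B staining as a cytotoxicity measure; read 24 h after compound addition.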 The conditions noted are these: primary human keratinocytes with fibroblasts. In outline: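 Human primary keratinocyte plus foreskin fibroblast co-culture exposed to chemicals for 24 h. Total protein measured by 0.1% sulforhodamine B staining after 10% TCA fixation, read at 560 nm; bidirectional fitting versus DMSO baseline.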

Read-out in experiment [19]: TIMP metallopeptidase inhibitor 2 (TIMP2), TIMP2 (gene 7077)
Briefly: BSK_KF3CT_TIMP2: BioMAP Diversity Plus: KF3CT Assay for TIMP metallopeptidase inhibitor 2 (TIMP2) Biomarker Activity (AID 2283071). The conditions noted are these: primary human keratinocytes with fibroblasts; actives raise or lower the signal. In outline: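 Cells: human keratinocytes co-cultured with foreskin fibroblasts. Treat with chemical, 24 h. Measure TIMP-2 by ELISA; fit curves bidirectionally vs DMSO baseline.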

Read-out in experiment [20]: Interleukin-1 alpha (IL1a), IL1A (gene 3552)
Briefly: BSK_KF3CT_IL1a: BioMAP Diversity Plus: KF3CT Assay for Interleukin-1 alpha (IL1a) Biomarker Activity (AID 2283070). The conditions noted are these: primary human keratinocytes with fibroblasts; actives raise or lower the signal. In outline:
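Human keratinocyte plus foreskin fibroblast primary co-culture, sampled 24 h after chemical dosing. IL-1a measured by ELISA; responses fitted bidirectionally against DMSO baseline (negative control), so gain or loss of signal both count.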

The text below walks through data of PubChem BioAssay (EPA / NIEHS).

The term AC50 denotes the concentration giving half of the maximal activity seen.

The structures appear in SMILES notation. Calls of active or inactive are those of the source. How the source made its calls: active means hit-call score of the fitted dose curve at least 0.9, where 1 is the maximum; inactive means score below 0.9.

For `Clc1ccccc1Cl`, the result in [1], in experiment [2], in experiment [3], in experiment [4], in [5] and in [6] was inactive. Moreover, the result in experiment [7], in experiment [8], in experiment [9], in experiment [10], in experiment [11] and in [12] was inactive. For the same molecule, the result in experiment [13], in experiment [14], in experiment [15], in experiment [16], in experiment [17] and in experiment [18] was inactive. Besides, in experiment [19], the outcome was inactive.
On to `CO[C@@H]1[C@H](OC(=O)NC(=O)CCl)CC[C@]2(CO2)[C@H]1[C@@]1(C)O[C@@H]1CC=C(C)C`, for which the outcome in experiment [1], in experiment [3], in experiment [15], in experiment [18] and in experiment [19] was inactive. In addition, the AC50 in experiment [2] is 5.48 µM (active); in experiment [4], 6.2 µM (active); in experiment [5], 2.63 µM (active); in [6], 9.51 µM (active); in experiment [7] it was 11.5 µM (active); in experiment [8], 2.28 µM (active). The AC50 in experiment [9] is 6.58 µM (active); in experiment [10], 9.25 µM (active); in experiment [11], 5.82 µM (active); in experiment [12] it was 8.35 µM (active); in experiment [13] it was 11.6 µM (active); in [14] it was 4.58 µM (active). In addition, the values for the AC50 in experiment [17] and in [20] were 8.27 µM (active) and 7.91 µM (active), respectively.
As to `OCCOCCO`, the result in experiment [1], in experiment [2], in [3], in [4], in experiment [5] and in [6] was inactive. Moreover, the outcome in experiment [7], in [8], in [9], in experiment [10], in experiment [11] and in experiment [12] was inactive. For the same molecule, the result in experiment [13], in [14], in experiment [15], in experiment [17], in experiment [18] and in experiment [20] was inactive. Besides, the outcome in [19] was inactive.
As to `OCCCBr`, the outcome in experiment [1], in [2], in experiment [3], in [4], in experiment [5] and in [6] was inactive. Besides, the outcome in [7], in [8], in [9], in experiment [10], in [11] and in [12] was inactive. Further, the outcome in experiment [13], in experiment [14], in [15], in [17], in [18] and in experiment [20] was inactive. Further, the result in experiment [19] was inactive.
For `CN(C)c1ccc(C(=O)c2ccc(N(C)C)cc2)cc1`, the result in experiment [1], in [2], in experiment [3], in [4], in experiment [5] and in [6] was inactive. The outcome in [7], in [9], in [10], in [11], in experiment [12] and in experiment [13] was inactive. For the same molecule, the result in experiment [14], in experiment [15], in experiment [17], in [18], in experiment [20] and in experiment [19] was inactive. Besides, the half-maximal activity concentration (AC50) in experiment [8] was 1.56 µM (active).
